High-throughput results deposited in PubChem by National Center for Advancing Translational Sciences (NCATS).
HepG2 tox = counter-screen for TGF-b inhibitors: cytotoxicity in HepG2 cells; HepG2 CAGA-GFP viability, ATP luminescence, 18 h; Potency, µM (doses to about 46.1 µM), without a hit: top-dose activity change, negative = cytotoxicity, usual class: cytotoxic; hit rate 0.76% among 410,000
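CellTiter-Glo luminescence gave cytotoxicity after 18 hours at 37 degrees C. The cells were HepG2 CAGA-GFP in 1% FBS DMEM, stimulated with 500 pg/mL TGF-beta after compound addition. %Activity was normalised to no-cell wells (complete cell-killing) and DMSO (no toxicity), and curves were fitted and classified.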
TGFb inhibitor = TGF-b pathway inhibition; HepG2 CAGA-GFP TGF-b/SMAD3 reporter, GFP fluorescence, 18 h; TGF-beta stimulated, 500 pg/mL final; Potency, µM (titrated, usually from 46.1 µM), for the others: at the highest dose activity, negative = inhibition, actives largely listed as inhibitors; hit rate 1.2% among 410,000; further: on the % scale 0 is the no-effect control and ±100 the full control effect; nearly all actives have a fitted effect of over 65% in size
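First, reporter cells (HEPG2 CAGA-GFP) rested 2 h at 37 degrees C. Next, compounds were pinned in and TGF-beta added to 500 pg/mL final. After 18 h, GFP was imaged per cell and summed per well.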
Apoferritin bind = candidate novel general anesthetic via apoferritin binding. hit rate 0.074% among 350,000. AID 485281. P02791. Potency, µM (titrated, usually from 77.5 µM), without a hit: top-dose activity change, negative = displacement, hits mostly inhibitors. apoferritin/1-aminoanthracene competitive binding, fluorescence; further: on the % scale 0 is the no-effect control and ±100 the full control effect; nearly all actives have a fitted effect of over 20% in size
Target sequence (P02791 2-175 limits assumed): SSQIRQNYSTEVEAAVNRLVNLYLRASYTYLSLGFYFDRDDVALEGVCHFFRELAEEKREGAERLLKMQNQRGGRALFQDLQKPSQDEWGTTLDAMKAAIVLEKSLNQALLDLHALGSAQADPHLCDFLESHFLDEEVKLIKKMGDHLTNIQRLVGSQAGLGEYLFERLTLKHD
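Apoferritin-based anesthetic binding model; compound displacement of fluorescent 1-AMA measured as endpoint fluorescence after 10 minutes at room temperature, scaled to free-ligand and complex controls.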
ATXN2 expr inh = reduces ATXN2 reporter expression in HEK-293 cells | HEK-293 ATXN2-luciferase reporter, luminescence, 24 h | Potency, µM (top dose mostly 57 µM), for inactives: at the highest dose activity change, negative = inhibition, usual class: inhibitors | hit rate 0.72% among 360,000; further: on the % scale 0 is the no-effect control and ±100 the full control effect; nearly all actives have a fitted effect of over 55% in size
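qHTS (up to 57 uM final) was run with 24 h compound exposure of reporter cells at 37 °C. Each well was multiplexed: SteadyGlo luminescence measured ATXN2-luciferase expression after a fluorogenic Gly-Phe-AFC viability readout (25 uM final).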
ATXN viability = viability counter-screen for ATXN expression inhibitors | S2 cells (HEK-293 line with an ATXN2-luciferase reporter) viability, CellTiter-Fluor protease fluorescence, 24 h | Potency, µM (top dose mostly 56.7 µM), usual class: cytotoxic | hit rate 0.49% among 400,000 | AID 651635; further: nearly all actives have a fitted effect of over 40% in size
An asterisk follows results filed as active; i = inactive; ? = inconclusive; · = not tested or not shown; ! = not active in a repeat; [ ] = another dose, or the depositor's remark. This is a sample that favours compounds with a hit; in the whole collection about 2.4% have one here. The call rests on the fitted dose curve; in most records, active means well fitted curve in the direction sought with a large enough effect; inconclusive means small, poorly fitted or top-dose-only effect, or another doubt; inactive means no such curve, though single readings can be large; an effect the other way counts as inactive or inconclusive. Potency means the concentration at half of the fitted maximal effect.

SMILES	HepG2 tox	TGFb inhibitor	Apoferritin bind	ATXN2 expr inh	ATXN viability
CN1C2CCC(C)(C)C1CC(OC(=O)C(O)(c1cccs1)c1cccs1)C2 (stereo unspecified)	·	·	·	0.5%	i
COc1cccc2c1C(=O)c1c(O)c3c(c(O)c1C2=O)CC(O)(C(C)=NO)CC3OC1CC(N)C(O)C(C)O1 (stereo unspecified)	2.7%	6.31µM*	·	1.58µM*	?
Cc1cccc(-n2c(/C=C/c3ccccc3O)nc3ccccc3c2=O)c1	-21.6%	11.2µM*	40.1%	·	·
COC(=O)C1=C(c2ccc(Cl)c(C(F)(F)F)c2)C[C@@H]2CC[C@H]1N2C(=O)N1CCC(O)(c2ccc(Cl)cc2)CC1	-46.1%	14.1µM*	·	?	?
c1ccc(CCCN2CCN(CCOC(c3ccccc3)c3ccccc3)CC2)cc1	11.2µM*	?	·	27.3µM*!	?
Cc1cccc(-n2c(/C=C/c3ccc([N+](=O)[O-])o3)nc3ccccc3c2=O)c1	-25.3%	?	-12.3%	14.1µM*	?
CCOc1ccc(-n2c(-c3ccoc3)nc3ccccc3c2=O)cc1	1.5%	-16.2%	-4.7%	-14.1%	i
O=c1c2ccccc2nc(/C=C\c2cccc(Br)c2)n1-c1ccc(O)cc1	-104.7%	12.6µM*	-10.9%	·	·
CCCCC/C=C\C/C=C\C/C=C\C/C=C\CCCC(=O)NC1CC1	·	·	-8.9%	·	·
C[C@@H]1O[C@H](O[C@H]2C[C@@H](O)[C@@]3(CO)[C@H]4[C@@H](O)C[C@]5(C)[C@@H](C6=CC(=O)OC6)CC[C@]5(O)[C@H]4CC[C@]3(O)C2)[C@@H](O)[C@H](O)[C@@H]1O	·	·	-3.6%[29.3 µM]	·	·
C#CCOCCOCCOCCNc1nc(N2CCN(C(=O)CCCCCCCCCCNC(=O)[C@H]([C@@H](C)CC)n3cc(CCCCN=C(N)N)nn3)CC2)nc(N2CCN(C(=O)CCCCCCCCCCNC(=O)[C@H](CO)n3cc(CCCCCN)nn3)CC2)n1	-88.3%	?	·	28.2µM*	15.8µM*
COc1cccc(NP(=O)(Oc2ccccc2)Oc2ccccc2)c1	-6.3%	17.8µM*	-5.6%	-13.3%	i
CC[C@@]1(O)C(=O)OCc2c1cc1n(c2=O)-c2cc3ccccc3nc2C1	·	·	276.8%	·	·
COc1cccc(NP(=O)(Oc2ccccc2Cl)Oc2ccccc2Cl)c1	-54.7%	?	3.4%	?	?
O=c1n(Cl)c(=O)n(Cl)c(=O)n1Cl	·	·	·	9.4%	i
CCCN(CCC)c1c([N+](=O)[O-])cc(S(N)(=O)=O)cc1[N+](=O)[O-]	·	·	-19.6%	50.1µM*	50.1µM*
CC#C[C@]1(O)CC[C@H]2[C@@H]3C[C@H](C)C4=CC(=O)CC[C@]4(C)[C@H]3CC[C@@]21C	·	·	·	-26.6%	i
CCOC(=O)[C@]12Cc3cc(Cl)ccc3[C@H]1N(CC(=O)OC)C(=O)c1ccccc12	·	·	·	7.08µM*	7.94µM*
COC(=O)C1=C(c2ccc(Cl)c(C(F)(F)F)c2)C[C@@H]2CC[C@H]1N2C(=O)N1CCCC1	-10.2%	-24.3%	·	-31.9%	i
CN(C)C(=O)Nc1ccc(-n2nc(C(C)(C)C)oc2=O)c(Cl)c1	·	·	-7.1%	·	·
CCCCNC(C)(C)[P+](=O)O	·	·	·	·	i
CCNC(=O)CC1N=C(c2ccc(Cl)cc2)c2cc(OC)ccc2-n2c(C)nnc21 (stereo unspecified)	·	·	·	77.3%	·
CC[C@H](C)[C@H](NC(=O)CN)C(=O)N[C@@H](CC(C)C)C(=O)NCC(=O)N[C@@H](Cc1ccccc1)C(=O)N[C@H](C(=O)N[C@@H](Cc1ccccc1)C(=O)N[C@H](C(=O)N[C@@H](CC(C)C)C(=O)O)[C@@H](C)O)C(C)C	·	·	-9.5%	·	·
C=C1C(=O)O[C@@H]2C[C@@H](C)[C@H]3C=CC(=O)[C@]3(O)C[C@@H]12	-40.1%	12.6µM*	-4.2%	?	·
CN1C(=O)CCS(=O)(=O)[C@@H]1c1ccc(Cl)cc1	·	·	10.8%[29.3 µM]	·	?
CCOc1cccc(=NC2CCCCC2)c2c(C)n(C)c(C)c12	-9.8%	10µM*	-3.5%	?	?
CCOc1ccc(-c2c(C)n(-c3ccc(OCC)cc3)c3[n+]2CCCCC3)cc1	-17.7%	1µM*	-5.6%	?	i
